Laboratory results from PubChem BioAssay (EPA / NIEHS).
“And” between values parts separate entries of the source, which are not always exact repeats. Equal entries are not always repeated. Records with an inconclusive call do not appear. A structure can be active in one record and inactive in another. The source made the active and inactive calls. The calls were made as follows, unless noted: active = hit-call score of the fitted dose curve at least 0.9, where 1 is the maximum; inconclusive = response in the unintended direction; inactive = score below 0.9.

Experiments:
[1] = target: Peroxisome proliferator-activated receptor gamma (Homo sapiens) (UniProt P37231); experiment: NVS_NR_hPPARg: NovaScreen (NVS) Nuclear Receptor Binding Assay for human Peroxisome Proliferator-activated Receptor gamma (PPARg) (AID 2283370)
Outline: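 Chemicals were tested first in duplicate at 25 uM, then in concentration series if active. Binding to cell-free PPARg protein was measured by fluorescence polarization after 2 h, with loss of signal scored against DMSO.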

[2] = target: Estrogen receptor beta (Homo sapiens) (UniProt Q92731); experiment: OT_ER_ERbERb_1440: Odyssey Thera (OT) 24-hour HEK293T Protein-Complementation Assay for Estrogen Receptor-beta/-beta Homodimer (AID 2283380);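 also: scored as signal increase over DMSO baseline for both agonists and antagonists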
Sequence of Estrogen receptor beta (Homo sapiens) (Q92731 whole entry, looked up, the tested form may be a part): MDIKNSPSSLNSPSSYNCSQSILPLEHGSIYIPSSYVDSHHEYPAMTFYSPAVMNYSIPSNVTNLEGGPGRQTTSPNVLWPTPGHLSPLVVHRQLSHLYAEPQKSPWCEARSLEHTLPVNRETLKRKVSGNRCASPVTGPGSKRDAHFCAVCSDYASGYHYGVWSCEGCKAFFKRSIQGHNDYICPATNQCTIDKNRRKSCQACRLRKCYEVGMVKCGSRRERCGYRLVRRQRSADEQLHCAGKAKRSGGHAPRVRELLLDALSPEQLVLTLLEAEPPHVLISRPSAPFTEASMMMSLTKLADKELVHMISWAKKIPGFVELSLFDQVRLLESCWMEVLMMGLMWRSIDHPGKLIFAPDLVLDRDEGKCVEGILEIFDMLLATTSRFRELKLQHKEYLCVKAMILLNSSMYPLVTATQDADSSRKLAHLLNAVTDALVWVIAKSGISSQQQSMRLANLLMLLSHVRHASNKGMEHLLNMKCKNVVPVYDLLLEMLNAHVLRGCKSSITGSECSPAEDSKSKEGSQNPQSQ
Outline: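 HEK293T cells stably expressing ER beta LBD (aa 310-547) homodimer fragment-complementation reporter, dosed 24 h. Cells formaldehyde-fixed, Draq5-stained; gain in nuclear (agonist) or nuclear plus cytoplasmic (antagonist) fluorescence versus DMSO read by laser scanning cytometry.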

[3] = target: Estrogen receptor (Homo sapiens) (UniProt P03372); experiment: OT_ERa_GFPERaERE_0480: Odyssey Thera (OT) 8-hour HeLa Transcription Induction Assay for Estrogen Receptor (AID 2283381; active = hit-call score of the fitted dose curve at least 0.9, where 1 is the maximum; inactive = score below 0.9)
Sequence of Estrogen receptor (Homo sapiens) (P03372 whole entry, looked up): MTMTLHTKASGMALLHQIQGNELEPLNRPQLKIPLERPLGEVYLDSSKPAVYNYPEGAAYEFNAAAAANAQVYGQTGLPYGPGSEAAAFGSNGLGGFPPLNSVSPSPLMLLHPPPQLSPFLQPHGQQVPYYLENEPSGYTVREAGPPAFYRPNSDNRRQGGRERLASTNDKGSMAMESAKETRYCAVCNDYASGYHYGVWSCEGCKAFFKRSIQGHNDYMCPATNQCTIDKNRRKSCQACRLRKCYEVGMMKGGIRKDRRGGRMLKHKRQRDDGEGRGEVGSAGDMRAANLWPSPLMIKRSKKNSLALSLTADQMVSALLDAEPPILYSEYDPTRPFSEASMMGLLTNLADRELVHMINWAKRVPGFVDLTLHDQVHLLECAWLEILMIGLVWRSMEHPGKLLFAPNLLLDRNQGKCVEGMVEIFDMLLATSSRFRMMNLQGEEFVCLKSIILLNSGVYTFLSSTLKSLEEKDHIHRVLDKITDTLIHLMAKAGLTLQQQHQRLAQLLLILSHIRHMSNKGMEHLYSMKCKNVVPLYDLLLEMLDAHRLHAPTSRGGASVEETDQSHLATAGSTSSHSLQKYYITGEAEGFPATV
Outline: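 Fluorescence microscopy with high-content image analysis measures ERE-driven GFP induction in HeLa cells at 8 h post-dose. Increases fitted against DMSO baseline.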

[4] = target: Estrogen receptor (Homo sapiens) (UniProt P03372); experiment: OT_ERa_GFPERaERE_0120: Odyssey Thera (OT) 2-hour HeLa Transcription Induction Assay for Estrogen Receptor (AID 2283382)
Outline: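 Fluorescence-microscopy images of the GFP-ERα/ERE reporter, scored by high-content image algorithms, give the readout. HeLa exposure lasted 2 h, and only signal increase over DMSO was fitted.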

[5] = target: Bile acid receptor (Homo sapiens) (UniProt Q96RI1); experiment: OT_FXR_FXRSRC1_0480: Odyssey Thera (OT) 8-hour HEK293T Protein-Complementation Assay for Farnesoid X receptor/SRC-1 Co-activator (AID 2283383)
Outline: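 Binding of FXR to coactivator SRC-1 was read as fluorescence from a reconstituted split reporter in HEK293T cells, 8 h after chemical addition. Only increases in signal versus DMSO were fit.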

[6] = target: Bile acid receptor (Homo sapiens) (UniProt Q96RI1); experiment: OT_FXR_FXRSRC1_1440: Odyssey Thera (OT) 24-hour HEK293T Protein-Complementation Assay for Farnesoid X receptor/SRC-1 Co-activator (AID 2283384)
Outline: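 Protein-fragment complementation: FXR and SRC-1 fused to reporter fragments that reassemble on interaction, read by fluorescence intensity. Human HEK293T cells measured 24 h post-dose; positive-direction fit versus DMSO.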

[7] = target: Retinoic acid receptor RXR-alpha (Homo sapiens) (UniProt P19793); experiment: OT_NURR1_NURR1RXRa_0480: Odyssey Thera (OT) 8-hour HEK293T Protein Complementation Assay for Nurr1/retinoid X receptor (RXR) (AID 2283385)
Sequence of Retinoic acid receptor RXR-alpha (Homo sapiens) (P19793 whole entry, looked up, the tested form may be a part): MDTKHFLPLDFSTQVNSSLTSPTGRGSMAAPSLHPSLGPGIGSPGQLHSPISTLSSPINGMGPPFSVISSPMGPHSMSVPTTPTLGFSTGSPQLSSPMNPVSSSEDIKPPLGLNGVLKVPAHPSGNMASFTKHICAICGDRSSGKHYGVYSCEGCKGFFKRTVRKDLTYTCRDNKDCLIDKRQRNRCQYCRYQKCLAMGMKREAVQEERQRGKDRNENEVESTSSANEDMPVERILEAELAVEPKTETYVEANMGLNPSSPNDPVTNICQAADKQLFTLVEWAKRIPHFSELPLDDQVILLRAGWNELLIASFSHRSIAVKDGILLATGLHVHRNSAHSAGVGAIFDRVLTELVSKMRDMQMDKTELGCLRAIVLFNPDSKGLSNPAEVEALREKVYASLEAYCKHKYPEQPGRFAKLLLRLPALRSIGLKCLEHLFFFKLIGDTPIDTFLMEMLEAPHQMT
Outline: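 Interaction of Nurr1 with RXRα read as reconstituted reporter fluorescence in a HEK293T fragment-complementation system, 8 h post-treatment; increase over DMSO baseline analysed.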

[8] = target: human Norepinephrine Transporter (NET), SLC6A2 (gene 6530) (UniProt P23975); experiment: NVS_TR_hNET: NovaScreen (NVS) Transporter Assay for human Norepinephrine Transporter (NET) (AID 2283377);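 also: cell-free membrane protein extracted from CHO cells expressing human NET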;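 as to AC50: displacement of radioligand from human NET seen as loss of scintillation signal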
Outline: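 CHO cell extracts expressing the transporter; tritiated or iodinated tracer displaced competitively; filtration plus scintillation readout at 1 h. Single-point duplicates at 25 uM, concentration series for follow-up; activity = signal drop relative to DMSO.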

[9] = target: mouse Estrogen Receptor alpha (Era), Esr1 (gene 13982) (UniProt P19785); experiment: NVS_NR_mERa: NovaScreen (NVS) Nuclear Receptor Binding Assay for mouse Estrogen Receptor alpha (Era) (AID 2283378);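 also: hit means loss of bound radioligand signal relative to DMSO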
Sequence of mouse Estrogen Receptor alpha (Era), Esr1 (gene 13982) (P19785 whole entry, looked up): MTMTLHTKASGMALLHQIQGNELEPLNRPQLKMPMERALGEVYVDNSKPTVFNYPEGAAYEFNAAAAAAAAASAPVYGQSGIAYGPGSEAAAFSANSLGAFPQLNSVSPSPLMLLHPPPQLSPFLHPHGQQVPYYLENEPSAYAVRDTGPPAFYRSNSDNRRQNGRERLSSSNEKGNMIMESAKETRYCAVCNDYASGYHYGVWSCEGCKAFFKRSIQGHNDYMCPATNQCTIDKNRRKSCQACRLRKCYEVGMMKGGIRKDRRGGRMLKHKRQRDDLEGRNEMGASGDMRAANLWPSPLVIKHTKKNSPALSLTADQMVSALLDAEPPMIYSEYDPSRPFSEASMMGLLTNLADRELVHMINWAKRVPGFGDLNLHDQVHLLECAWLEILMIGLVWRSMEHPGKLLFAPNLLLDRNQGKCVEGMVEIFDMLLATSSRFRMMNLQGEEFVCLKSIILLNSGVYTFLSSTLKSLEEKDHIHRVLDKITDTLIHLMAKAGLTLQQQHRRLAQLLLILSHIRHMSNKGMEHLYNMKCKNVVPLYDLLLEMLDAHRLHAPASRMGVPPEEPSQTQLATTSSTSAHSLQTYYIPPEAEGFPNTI
Outline: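 Extracted mouse Era incubated with tritiated or iodinated radioligand plus test chemical, 18 h. Bound fraction separated on filters, counted by scintillation. DMSO = negative control/baseline; duplicate single-point at 25 uM, then concentration-response follow-up.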

[10] = target: Nuclear receptor subfamily 1 group I member 2 (Homo sapiens) (UniProt O75469); experiment: NVS_NR_hPXR: NovaScreen (NVS) Nuclear Receptor Binding Assay for human Pregnane X Receptor (PXR) (AID 2283365);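 also: a drop in FRET signal versus DMSO baseline means the compound binds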
Sequence of Nuclear receptor subfamily 1 group I member 2 (Homo sapiens) (O75469 whole entry, looked up): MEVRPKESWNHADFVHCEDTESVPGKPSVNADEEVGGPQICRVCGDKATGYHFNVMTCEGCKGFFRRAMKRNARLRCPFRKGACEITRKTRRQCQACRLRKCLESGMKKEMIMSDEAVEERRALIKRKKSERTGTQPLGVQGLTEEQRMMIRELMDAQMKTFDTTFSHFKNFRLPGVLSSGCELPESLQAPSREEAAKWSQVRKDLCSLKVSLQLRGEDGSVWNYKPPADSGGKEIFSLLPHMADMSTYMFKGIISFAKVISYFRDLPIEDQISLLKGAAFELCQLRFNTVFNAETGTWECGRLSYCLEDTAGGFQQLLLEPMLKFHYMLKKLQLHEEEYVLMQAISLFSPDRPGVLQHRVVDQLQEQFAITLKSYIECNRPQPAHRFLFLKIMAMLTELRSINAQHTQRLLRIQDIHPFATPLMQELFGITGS
Outline: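 Human PXR protein, cell-free; compound added, incubated 2 h, TR-FRET read. Signal decrease vs DMSO = binding. Screened 25 uM duplicate, actives re-run as dilution series.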

[11] = target: guinea pig Sigma Receptor, Non-selective Binding, SIGMAR1 (gene 100135589) (UniProt Q60492); experiment: NVS_OR_gSIGMA_NonSelective: NovaScreen (NVS) Nuclear Receptor Binding Assay for guinea pig Sigma Receptor, Non-selective Binding (AID 2283367)
Outline: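 Membranes from guinea pig brain incubated with radioligand and test chemical for 1 h, then filtered and scintillation-counted. Duplicate primary testing at 25 uM, with concentration-series follow-up for actives.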

[12] = target: Norway rat Vesicular Monoamine Transporter (VMAT2), neurotransmitter transporter, Slc18a2 (gene 25549) (UniProt Q01827); experiment: NVS_TR_rVMAT2: NovaScreen (NVS) Transporter Assay for Norway rat Vesicular Monoamine Transporter (VMAT2), neurotransmitter transporter (AID 2283376);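 also: actives lower the bound radioligand signal below the DMSO level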
Sequence of Norway rat Vesicular Monoamine Transporter (VMAT2), neurotransmitter transporter, Slc18a2 (gene 25549) (Q01827 whole entry, looked up): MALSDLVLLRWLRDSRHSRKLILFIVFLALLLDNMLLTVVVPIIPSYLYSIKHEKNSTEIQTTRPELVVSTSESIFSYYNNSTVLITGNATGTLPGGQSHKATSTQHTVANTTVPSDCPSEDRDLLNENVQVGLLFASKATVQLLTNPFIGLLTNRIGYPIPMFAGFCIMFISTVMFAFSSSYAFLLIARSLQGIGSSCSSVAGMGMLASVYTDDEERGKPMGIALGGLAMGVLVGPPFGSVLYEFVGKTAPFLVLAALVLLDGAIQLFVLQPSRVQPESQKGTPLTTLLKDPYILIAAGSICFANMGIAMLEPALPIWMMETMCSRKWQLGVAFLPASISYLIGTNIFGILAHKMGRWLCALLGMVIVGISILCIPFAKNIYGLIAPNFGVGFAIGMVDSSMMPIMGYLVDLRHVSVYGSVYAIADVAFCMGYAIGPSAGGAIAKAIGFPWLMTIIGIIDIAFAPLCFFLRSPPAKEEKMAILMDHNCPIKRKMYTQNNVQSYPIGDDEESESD
Outline: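 Filter-based scintillation counting of radioligand bound to rat forebrain-derived VMAT2 protein, cell-free, 1 h post-dose. Signal loss relative to DMSO control scored; single-concentration duplicate screen (25 uM) followed by concentration-response testing of actives.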

[13] = target: Agonist Androgen Response Element (ARE), AR (gene 367) (UniProt P10275); experiment: OT_AR_ARELUC_AG_1440: Odyssey Thera (OT) 24-hour CHO-K1 Luciferase Assay for Agonist Androgen Response Element (ARE) (AID 2283379)
Sequence of Agonist Androgen Response Element (ARE), AR (gene 367) (P10275 whole entry, looked up): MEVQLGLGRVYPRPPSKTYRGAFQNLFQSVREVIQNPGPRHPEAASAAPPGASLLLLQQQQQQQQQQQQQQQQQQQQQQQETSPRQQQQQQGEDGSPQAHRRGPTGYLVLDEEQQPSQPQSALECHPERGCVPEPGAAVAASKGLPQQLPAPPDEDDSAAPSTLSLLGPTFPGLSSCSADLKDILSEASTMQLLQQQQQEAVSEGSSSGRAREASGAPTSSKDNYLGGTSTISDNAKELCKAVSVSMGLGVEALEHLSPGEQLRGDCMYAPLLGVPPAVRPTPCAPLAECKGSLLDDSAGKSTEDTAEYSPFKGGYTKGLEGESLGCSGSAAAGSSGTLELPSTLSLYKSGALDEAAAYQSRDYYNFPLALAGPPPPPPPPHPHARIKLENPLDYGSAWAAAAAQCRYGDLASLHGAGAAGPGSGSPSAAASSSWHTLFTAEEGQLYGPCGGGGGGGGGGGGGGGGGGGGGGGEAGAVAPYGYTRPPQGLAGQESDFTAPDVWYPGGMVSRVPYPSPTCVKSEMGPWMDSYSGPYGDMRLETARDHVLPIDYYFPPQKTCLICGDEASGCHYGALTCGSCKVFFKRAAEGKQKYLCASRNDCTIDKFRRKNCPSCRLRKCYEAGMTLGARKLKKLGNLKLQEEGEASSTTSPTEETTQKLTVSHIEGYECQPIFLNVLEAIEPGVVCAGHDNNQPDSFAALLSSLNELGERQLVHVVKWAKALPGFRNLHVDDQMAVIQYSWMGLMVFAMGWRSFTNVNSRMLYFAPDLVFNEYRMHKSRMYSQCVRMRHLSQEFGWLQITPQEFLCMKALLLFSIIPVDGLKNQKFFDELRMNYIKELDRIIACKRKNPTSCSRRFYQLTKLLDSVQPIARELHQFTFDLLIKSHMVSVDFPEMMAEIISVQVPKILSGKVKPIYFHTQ
Outline: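 Gain-of-signal reporter endpoint: cells (CHO-K1, hamster) are treated 24 h, luciferin/ATP reagent added, and luminescence compared with DMSO baseline.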

[14] = target: Glucocorticoid receptor (Homo sapiens) (UniProt P04150); experiment: NVS_NR_hGR: NovaScreen (NVS) Nuclear Receptor Binding Assay for human Glucocorticoid Receptor (GR) (AID 2283363);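 also: activity is loss of specific radioligand binding signal relative to DMSO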
Sequence of Glucocorticoid receptor (Homo sapiens) (P04150 whole entry, looked up): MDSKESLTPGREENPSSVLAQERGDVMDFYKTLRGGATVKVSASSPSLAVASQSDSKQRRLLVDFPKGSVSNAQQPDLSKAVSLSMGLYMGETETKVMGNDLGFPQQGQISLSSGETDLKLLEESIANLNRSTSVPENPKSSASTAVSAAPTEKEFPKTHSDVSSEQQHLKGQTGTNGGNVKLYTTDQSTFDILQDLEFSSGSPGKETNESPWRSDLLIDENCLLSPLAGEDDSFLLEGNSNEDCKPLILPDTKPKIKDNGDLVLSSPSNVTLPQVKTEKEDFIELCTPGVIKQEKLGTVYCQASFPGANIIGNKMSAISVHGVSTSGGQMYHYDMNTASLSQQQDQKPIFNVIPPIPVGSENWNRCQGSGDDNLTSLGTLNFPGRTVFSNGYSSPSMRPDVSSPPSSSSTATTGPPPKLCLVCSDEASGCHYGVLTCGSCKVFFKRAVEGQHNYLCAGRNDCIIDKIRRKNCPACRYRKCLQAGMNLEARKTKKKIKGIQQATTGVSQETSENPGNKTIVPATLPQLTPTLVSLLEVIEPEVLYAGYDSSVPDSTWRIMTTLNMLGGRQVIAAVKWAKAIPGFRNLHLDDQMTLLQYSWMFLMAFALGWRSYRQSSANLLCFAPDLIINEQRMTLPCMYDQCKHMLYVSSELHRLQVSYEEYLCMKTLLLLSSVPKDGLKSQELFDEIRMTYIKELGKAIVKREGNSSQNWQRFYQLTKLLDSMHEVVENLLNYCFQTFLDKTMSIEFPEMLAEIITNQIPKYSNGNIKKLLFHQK
Outline: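 Filter scintillation readout of tritiated/iodinated radioligand displaced by test chemical; cell-free extracted protein; 16 h. DMSO = negative control/baseline. Duplicate single-point 25 uM screen, then concentration-response on actives.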

[15] = target: human Adenosine Transporter (Adot), SLC29A1 (gene 2030) (UniProt Q99808); experiment: NVS_TR_hAdoT: NovaScreen (NVS) Transporter Assay for human Adenosine Transporter (Adot) (AID 2283368)
Outline: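 Binding displacement on U937 extracted protein, read 1 h post-dose by filtration and scintillation counting. Primary duplicate test at 25 uM, then singleton concentration series with 50 uM top; DMSO baseline.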

[16] = target: human Dopamine Transporter (DAT), SLC6A3 (gene 6531) (UniProt Q01959); experiment: NVS_TR_hDAT: NovaScreen (NVS) Transporter Assay for human Dopamine Transporter (DAT) (AID 2283374);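 also: activity means loss of bound radioligand signal relative to DMSO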
Outline: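 hDAT membranes + tritiated/iodinated radioligand, competitive displacement; 1 h; filter scintillation readout. Single conc 25 uM (duplicate), then conc-response for actives. DMSO = negative control.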

[17] = test system: rat Norepinephrine Transporter (NET), gene 83511; experiment: NVS_TR_rNET: NovaScreen (NVS) Transporter Assay for rat Norepinephrine Transporter (NET) (AID 2283373)
Outline: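 Competitive radioligand displacement at the rat NET using forebrain membrane preparations, 1 h incubation, filter-based scintillation readout. Primary testing in duplicate at a single 25 uM concentration; confirmed actives retested across concentrations.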

Measured: AC50

CO/C=C(/C(=O)OC)c1ccccc1COc1cccc(C(F)(F)F)n1
active: [5] 9.85 µM | [6] 3.27 µM | [7] 50 µM
inactive: [1] | [2] | [3] | [4] | [7]

O=C(O)C(F)(F)C(F)(F)C(F)(F)C(F)(F)C(F)(F)C(F)(F)C(F)(F)C(F)(F)F
inactive: [1] | [8] | [9] | [2] | [3] | [4] | [6] | [7]

C[C@]12CCC(=O)C=C1CC[C@@H]1[C@@H]2CC[C@]2(C)C(=O)CC[C@@H]12
active: [11] 11.3 µM | [5] 26.8 µM and 19.3 µM and 27.1 µM | [6] 28.7 µM and 30.7 µM
inactive: [10] | [2] | [3] | [4] | [6] | [7]

Nn1cnnc1
active: [12] 10.9 µM
inactive: [1] | [2] | [3] | [4]

Cc1cc2c3c(c1)C(c1ccccc1)=N[C@@H](NC(=O)c1ccncc1)C(=O)N3CC2
inactive: [12] | [2] | [3] | [4] | [7]
active: [1] 4.96 µM | [5] 20.8 µM | [6] 32.8 µM | [7] 62 µM

O=NN(c1ccccc1)c1ccccc1
active: [8] 14 µM
inactive: [1] | [3] | [4] | [5] | [6] | [7]

NS(=O)(=O)C(F)(F)C(F)(F)C(F)(F)C(F)(F)C(F)(F)C(F)(F)C(F)(F)C(F)(F)F
inactive: [1] | [9] | [13] | [2] | [7]
active: [3] 42 µM | [4] 23.7 µM | [5] 79.1 µM | [6] 84.4 µM | [7] 83.3 µM

Oc1ccc(C(c2ccc(O)cc2)(C(F)(F)F)C(F)(F)F)cc1
active: [14] 726 nM [middle of 4 runs] | [15] 25 µM | [1] 30.1 µM and 25 µM and 19.6 µM | [16] 30.9 µM | [12] 7.78 µM | [8] 16.1 µM
inactive: [10] | [1] | [7]

Cc1cccc(C)c1N
inactive: [2] | [3] | [4] | [5] | [6]
active: [1] 0.0218 µM

CC(C)(O)C(=O)Nc1ccc([N+](=O)[O-])c(C(F)(F)F)c1
active: [9] 2.7 µM
inactive: [10] | [9] | [13] | [2] | [3] | [4] | [7]

Cc1cc(-c2ccc(N)c(C)c2)ccc1N
active: [16] 19.5 µM | [9] 0.999 µM | [3] 37.2 µM | [4] 50 µM
inactive: [10] | [9] | [3] | [4] | [7]

Nc1ccc(-c2ccc(N)cc2)cc1
inactive: [1] | [16] | [2] | [3] | [4] | [7]
active: [11] 25 µM | [17] 14.3 µM | [8] 11.8 µM
